Hit rate of the full screen: of about 69,000 compounds, about 8,600 (12%) showed an effect of 50% or more. Shown is part of a subset that was picked to be rich in strong results.
Tested on: Plasmodium berghei
Assay: Screen against P. berghei liver stage (PbLuc), transformed with Luciferase, at 10uM
Assay type: functional, HepG2
Details: tested at 10 uM

Structure (SMILES) | INHIBITION
Fc1ccc(CN2CCOC[C@H](Oc3cccnc3)C2)cc1 | 38.1%
O=C(Cc1ccc(Cl)cc1)N[C@@H]1CCC[C@@H](O)[C@@H]1O | 14.21%
OCc1cccc(OCc2ccon2)c1 | 36.8%
COc1cccc(N2CCN(Cc3ncc[nH]3)CC2=O)c1 | -26.5%
CCOCc1ccc(NC(=O)N2CCOC3(CCC3)C2)cc1 | -1.32%
Cc1cc2ncn(C(=O)N3CCCC3)c2cc1C | 22%
O=C(c1ccco1)N1CCC2(CCCN(c3ncc(F)cn3)C2)C1 (configuration not stated) | 43%
Cc1nc(N(C)C)nc(N2CCC3(CC2)CNC(=O)O3)c1C | -12.1%
O=C(c1cccnc1)N1CCC2(CC1)CCN(Cc1ccccn1)C2=O | -20.1%
CN(C)C(=O)N1C[C@@H]2CCCO[C@@H]2[C@H](N(C)Cc2ccco2)C1 | 41.8%
Cc1cnn(CC2CCCN2Cc2cn3ccsc3n2)c1 (configuration not stated) | 37.9%
CCc1nc(N2CCCN(c3ncccn3)CC2)c2cnn(C)c2n1 | 33.3%
CC(C)OCCCN(Cc1ccncc1)Cc1cc(F)ccc1F | -16.5%
Cn1cc(C(=O)NCCc2csc(-c3ccccc3)n2)ccc1=O | -8.92%
Cc1cnc(C(=O)N2C[C@H](N3CCOCC3)[C@@H]3OCCC[C@@H]32)cn1 | 45.7%
CC(C)c1nn(C)c(Cl)c1CNCC(=O)N1CCN(C)CC1 | 26.4%
CC(C)NC(=O)CCNC(=O)CCc1cc(Br)cs1 | -35.3%
CN(Cc1cnn(C)c1)C(=O)NC1CCN(c2ncccn2)CC1 | 3.04%
Cc1nc(CN2CCN(C(=O)CCc3cccc(Cl)c3)CC2)no1 | 75.2%
CCC[C@@H]1CN(Cc2ccc(N(C)C)nc2)C[C@H]1N(C)C | 36.5%
CC(C)NC(=O)CNC(=O)C12CCC(=O)N1c1cc(Cl)ccc1S2 (configuration not stated) | 73.6%
Cc1nc(CCN2CCCCC2)n(-c2ccc(F)cc2)n1 | -8.19%
N[C@@H]1CCN(Cc2cccc(N3CCOCC3)c2)C[C@H]1O | 58.6%
CNC(=O)[C@@H](c1ccccc1F)N1CCC[C@H]1C(=O)NC1CC1 | 0.734%
COC(=O)c1cccn1C1CCN(Cc2cccnc2)CC1 | 11.6%
CN(C)C(=O)CC1CC2(CCN(CC3CC3)CC2)Oc2ccccc21 (configuration not stated) | -51.6%

Structure (SMILES) | INHIBITION
Cc1cccc(-c2cc(-c3c(C)nn(CCO)c3C)c(C#N)c(N)n2)c1 | -13.2%
Cc1nn(C)c2c(=O)n(C(C)C)c(NCCc3ccccc3)nc12 | 87.2%
COCCN(Cc1cccnc1)S(=O)(=O)c1ccc(F)cc1C | 26%
Cc1cc(CN2CCCN(c3ccc(C#N)cc3)CC2)no1 | 29.17%
COCCN1CCC(CNC(=O)c2cc(C)cc(C)c2)C1 (configuration not stated) | 58.3%
O=C(NCC(c1ccc(F)cc1)N1CCOCC1)Nc1cn[nH]c1 (configuration not stated) | -57.4%
COC(=O)Cn1c(C)cc(=O)c2cc(F)ccc21 | 71.3%
CCCC(=O)N1Cc2ccccc2CC2(CCN(C)C2)C1 (configuration not stated) | 40%
O=C(CSc1ccccc1)N1C[C@@H]2CC[C@H]1CN(Cc1ccncc1)C2 | 10.4%
O=C(C1CCOCC1)N1CCc2ncc(CN3CCCC3)n2CC1 | 29.9%
Cn1nc(C2CCCN(Cc3cccc(F)c3)C2)c2nccnc21 (configuration not stated) | 31.3%
Cc1cc2c(cc1NC(=O)NCC(C)C)OCO2 | 28.5%
O=C(CCC1CCCC1)N1CCC(c2cc3ncccc3c(O)n2)CC1 | 55.6%
O=C(Cc1cccs1)Nc1cnn(C2CCOCC2)c1 | 71.3%
COCCOc1ccc(CNc2cnc3ccccc3n2)cn1 | -43%
Cc1ccc(-c2ccccc2CC2(C(=O)NC(C)C)CCCNC2)cc1 (configuration not stated) | 42.1%
C=c1occc1=C1NC(c2cccc(CN3CCOCC3)c2)=NO1 | -2.69%
Cc1ccc(C(NC(=O)CN2CCc3c(ncn3C)C2)C2CC2)cc1 (configuration not stated) | 6.99%
O=C(Cn1cnc2ccsc2c1=O)c1ccc2c(c1)OCCO2 | -73.1%
Cn1cc(C(=O)Nc2ccc(CC(=O)NCC(F)(F)F)cc2)nn1 | 50.5%
O=C(Cc1ccc(O)c(Cl)c1)N1CCCCC1CCn1cccn1 (configuration not stated) | 60.1%
O=C(NC1CCOCC1)c1cccc(C2CCCNC2)c1 (configuration not stated) | 27.7%
Cc1nc(CNC(=O)Nc2c(C)n[nH]c2C)cs1 | 19.9%
COCc1cc(NCCc2ccc(OC)cc2)n2nccc2n1 | 32.2%
Cn1cc(CN2CC[C@H]3O[C@H](C(=O)NCc4ccco4)CC[C@H]32)cn1 | -20.6%
Cc1nn(C)c(Cl)c1C1CCCN1c1ncnc2sccc12 (configuration not stated) | 42.6%

— ChEMBL document CHEMBL4513216, “Probing the Open Global Health Chemical Diversity Library for Multistage-Active Starting Points for Next-Generation Antimalarials” (ACS Infect Dis, 2020)
